The text below walks through data of PubChem BioAssay (NCI).

Values joined by “and” are separate entries in the source; they are usually repeats but may differ in a detail not shown here. Equal entries are not always repeated. The panel holds about 83,000 compounds, 20% with a hit somewhere; the sample as a whole holds those more often.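 Method: cells in 96-well plates; compound added at one concentration; 48 h incubation; percent growth measured; values under 10 scored active.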 Active and inactive are the calls of the source.

The test system of this assay is HCC-2998 colon. In words: NCI-60 one-dose screen, 48 h (100 = growth as untreated, 0 = no growth, -100 = all killed). The note with it: 10 µM unless noted. As to the method: Growth inhibition of the HCC-2998 human tumor cell line is measured as a screen for anti-cancer activity. Cells are grown in 96 well plates and exposed to the test compound for 48 hours. Compounds are tested at a single concentration, which is 10^-5 M for most compounds. The reported endpoint is percent growth (GI% or GIPRCNT), where numbers from 0 - 100% represent growth inhibition, and numbers from -100% - 0 represent cell death. For example, a value of 40 represents 60% growth inhibition. A value of 0 means no net growth occurred over the course of the experiment. A value of -40 indicates 40% of cells at the beginning of the experiment died by the end of the experiment. A value of -100 means all cells are dead at the end of the experiment.
NCI-60 Human Tumor Cell Lines Screen was performed using the standard one-dose NCI protocol, which is described in more detail at https://dtp.cancer.gov/discovery_development/nci-60/default.htm.
Compounds with GIPRCNT values below 10 were considered active. Activity score was based on GIPRCNT using the following formula: […]
Score is 0 for GIPRCNT values of 100 or above, 50 for GIPRCNT values of 0, and 100 for GIPRCNT values of -100.
With `Cc1ccc(=O)[nH]n1`, the growth was 98.2% (inactive) and 107% (inactive). `O=[N+]([O-])c1cccc(SSc2cccc([N+](=O)[O-])c2)c1`: the growth is 108% (inactive). Regarding `CCCCCCCCCCNC(=O)CI`, the growth was 98.4% (inactive). `ClCCOCCOc1ccc(C2CCCCC2)cc1`: the growth was 106% (inactive). As for `CC(=O)OCC1OC(OC(C)=O)C(OC(C)=O)C(OC(C)=O)C1OC(C)=O` (stereo not given), the figure is 111% (inactive) and 101% (inactive); as for `CCN(CCNS(C)(=O)=O)c1ccc(N)c(C)c1`, 103% (inactive) and 102% (inactive). For `c1ccc(CNCCNCc2ccccc2)cc1`, the growth is 116% (inactive).

As to `C#CCOC(=O)Nc1ccccc1`, the growth was 100% (inactive). On to `O=C(O)CCCl`, for which the growth was 104% (inactive). On to `O=C1OC(C(O)C(O)CO)C(O)=C1O` (stereo not given), for which the growth was -23.7% (active) and 98.9% (inactive). For `Nc1ccc2c(O)cc(S(=O)(=O)O)cc2c1`, the growth was 88.6% (inactive) and 107% (inactive). As for `CC1CCC2(C(=O)O)CCC3(C)C(=CCC4C5(C)CCC(O)C(C)(C)C5CCC43C)C2C1C` (stereo not given), the growth is -29% (active) and 91.4% (inactive). As for `CC(C)NC(=O)N/C=C(\C#N)C(N)=O`, the figure is 97.5% (inactive); as for `CCCCCCCCCCCCCCCCC(C(=O)O)C(O)(CC(=O)O)C(=O)O` (stereo not given), 96.9% (inactive); as for `CC(C)(O)C(=O)O`, 119% (inactive). As for `c1ccc(-c2nc3ccccc3s2)cc1`, the growth is 97.2% (inactive). As for `NC(=O)NCCCC(N)C(=O)O` (stereo not given), the figure is 110% (inactive); as for `N#CC(C#N)N=Nc1ccc(Cl)cc1`, 75.3% (inactive); as for `O=C1c2c(O)ccc(O)c2C(=O)c2c(NCCNCCO)ccc(NCCNCCO)c21`, -88.5% (active). As for `O=CN1CCCCC1`, the growth is 105% (inactive). As for `COc1ccc2cc1Oc1ccc(cc1)C[C@H]1c3cc(c(OC)cc3CCN1C)Oc1c(OC)c(OC)cc3c1[C@H](C2)N(C)CC3`, the figure is 0.135% (active). Regarding `CC(C)NCC(O)c1ccc(O)c(O)c1` (stereo not given), the growth was 105% (inactive) and 117% (inactive) and 108% (inactive). In the case of `CC(C)C(C)(C)c1ccc(O)cc1`, the growth is 114% (inactive).

As to `CC1=C/C(O)CC(=O)Cc2nc(co2)C(=O)N2CCC=C2C(=O)OC(C(C)C)C(C)/C=C\C(=O)NC/C=C\1` (stereo not given), the growth was 118% (inactive). Take `Brc1ccc(SSc2ccc(Br)cc2)cc1`: the growth was 93.5% (inactive). With `CC(=O)NCC(=O)c1ccc([N+](=O)[O-])cc1`, the growth is 109% (inactive). Take `COc1ccc(N/C=C/C2=[N+](C)c3ccccc3C2(C)C)c(OC)c1`: the growth was 98.4% (inactive). As for `C/C(=C\c1ccccc1)c1ccccn1`, the figure is 117% (inactive); as for `NC(Cc1c[nH]c2ccccc12)C(=O)O` (stereo not given), 103% (inactive) and 101% (inactive). Take `Nc1ncnc2c1ncn2C1OC(COP(=O)(O)O)C(O)C1O` (stereo not given): the growth is 104% (inactive).

Turning to `O=C(O)/C=C\C(=O)Nc1cccc2ccccc12`, the growth was 118% (inactive) and 96.8% (inactive).

Turning to `CC1CCC(C(C)C)C(NNC(N)=O)C1` (stereo not given), the growth was 91.8% (inactive). On to `CCCCCCCCCCCCCCCc1ccc(N)c(OC2OC(CO)C(O)C(O)C2O)c1` (stereo not given), for which the growth is 9.53% (active). As for `NC1CCC(C(=O)O)CC1` (stereo not given), the figure is 111% (inactive) and 100% (inactive); as for `O=C(/C=C/c1ccccc1)c1ccccc1`, 120% (inactive); as for `O=C1CSC2=NCCN12`, 96.9% (inactive) and 107% (inactive).

Turning to `O=C1C=C(Nc2ccccc2)c2ccccc2C1=O`, the growth was 54.3% (inactive) and 90.5% (inactive). Take `Cc1cc(-c2ccc(N=Nc3ccc4c(S(=O)(=O)O)cc(S(=O)(=O)O)c(N)c4c3O)c(C)c2)ccc1N=Nc1ccc2c(S(=O)(=O)O)cc(S(=O)(=O)O)c(N)c2c1O`: the growth was 117% (inactive). As for `O=c1n(CC2CO2)c(=O)n(CC2CO2)c(=O)n1CC1CO1` (stereo not given), the growth was 94.8% (inactive). With `Oc1ccc(Cc2ccccc2Cl)c(O)c1`, the growth is 91.3% (inactive).
